HSV replic up – HSV replication enhancement; AID 1956; maximum fold increase; HSV replication augmentation in cells, fold increase; 220,000 tested, 0.005% active; in the data active = maximum fold increase above about 1.5; tested in PC3 cells
TNF death inh – blocks TNF-alpha induced death of Jurkat FADD-/- cells; Jurkat FADD-/- TNF necroptosis rescue, ATP luminescence, 24 h; 0 = TNF only, 100 = no-TNF cells; activation (protection from cell death), % at 10 µM; 220,000 tested, 0.068% active; AID 463075;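 active = activation, meaning protection from cell death, of at least 50% relative to plate controls; inactive = activation below 50%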;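 note: necroptosis triggered by 40 ng/mL TNF-alpha added together with compound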
zVAD death inh – blocks zVAD induced death of L929 cells; L929 zVAD necroptosis rescue, ATP luminescence, 24 h; with zVAD 60 µM; 220,000 tested, 0.38% active; viability rescue, % at 10 µM;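 active = activation, scaled between plate controls, above about 75%, limit read from the data; inactive = activation under that limit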
m-calpain inh – calpain II (pig) inhibition; purified calpain II, fluorogenic peptide substrate, 30 min; inhibition, % at 16 µM; 220,000 tested, 0.37% active;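 active = inhibition above about 50%, limit read from the data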
Large screens that a line does not name were inactive; ! = repeats disagree. Hits are enriched below; roughly 0.77% of the tested compounds scored in any of these assays.

CC(OC(=O)c1ccccc1Nc1ccc(SC(F)F)cc1)C(N)=O (stereo unspecified)	m-calpain inh 68.2
CN1C/C(=C/c2cccnc2)C(=O)/C(=C/c2cccnc2)C1	TNF death inh 80
COCCNC(=O)C/C(C)=N/NC(=O)C(=O)NC1CCCCC1	none
Cc1cccc(C)c1NCc1n[nH]c(=S)n1-c1ccccc1	none
C=CCN=C1S/C(=C\c2ccc(N(C)C)cc2)C(=O)N1CC=C	none
O=C(CSCc1ccc([N+](=O)[O-])cc1)NC1CCCCCC1	TNF death inh 63
O=C1c2ccccc2C(=O)N1CCCCSc1nnnn1-c1ccccc1	m-calpain inh 54.0
Cc1ccccc1Nc1nnc(SCc2nc3ccccc3c(=O)[nH]2)s1	none
Oc1ccc(/C=N/NC(=S)NCc2ccco2)cc1	none
CN(Cc1ccc(Cl)s1)C(=O)CCl	none
Cc1cccc(OCCC(=O)Nc2ccc(C)c(S(=O)(=O)N3CCCCC3)c2)c1	m-calpain inh 55.1
CC(=O)c1cccc(NC(=S)NC(=O)c2ccccc2)c1	none
O=S(=O)(Nc1nc(-c2sccc2Cl)cs1)c1cc(Cl)ccc1Cl	m-calpain inh 54
N#Cc1c(NC(=S)NC(=O)c2ccccc2)sc2c1CCCC2	none
CCOC(=O)N1CCN(c2ccc(C(=O)c3cccc(F)c3)cc2)CC1	m-calpain inh 58.0
COc1ccc(-n2nnnc2S(=O)(=O)Cc2ccc(C(=O)O)cc2)cc1	none
O=S(=O)(Nc1ccc(-c2csc(-c3ccccc3)n2)cc1)c1ccc(F)cc1	m-calpain inh 55
Cc1ccc(C(C#N)c2ccc3c(C(F)(F)F)cc(C(F)(F)F)nc3n2)cc1 (stereo unspecified)	m-calpain inh 55
O=C(O)c1cccc(NC(=S)NC(=O)c2ccc(-c3ccccc3)cc2)c1	m-calpain inh 70.4
O=[N+]([O-])c1ccc(NCc2ccccc2)nc1	TNF death inh 76, m-calpain inh 52 (no result: HSV replic up)
COCCNC(=O)C(NC(=O)C1CCC(C)CC1)C(C)C (stereo unspecified)	none
O=c1c2cc(NC(=S)NCCN3CCCCCC3)ccc2nc2n1CCCCC2	none
O=C(CSCc1ccc(F)cc1)NC1CCCC1	none
NC(=O)c1ccsc1NC(=O)c1cccs1	none (no result: m-calpain inh)
O=C(CCCN1C(=O)c2ccccc2C1=O)N1CCC(c2ccccc2)C1 (stereo unspecified)	m-calpain inh 51
O=C(NCCN1CCOCC1)c1ccc2c(c1)ncn2C1CCCCC1	zVAD death inh 88.4
CCCCn1c(-c2csc3c2CCCC3)n[nH]c1=S	none
O=C(O)CNS(=O)(=O)c1ccc(C2CCCCC2)cc1	none
CC(C)[C@H](NC(=O)[C@H](CCCN=C(N)N)NC(=O)NC(Cc1ccccc1)C(=O)O)C(=O)NC(C=O)CCCN=C(N)N (stereo partly specified)	m-calpain inh 51
CCOC(=O)C(=CNc1cccc(C)c1C)C(=O)OCC	m-calpain inh 52.1
CC(=O)c1cccc(N(C(=O)CNC(=O)c2ccco2)C(C(=O)NCc2ccco2)c2ccccc2)c1 (stereo unspecified)	none
COc1ccc(-c2nc3c(-c4ccccc4)cnn3cc2C)cc1F	TNF death inh 51
O=C(NCCc1csc(-c2cccnc2)n1)c1ccc(Br)o1	m-calpain inh 99
O=C(Cn1nc(C(=O)O)c2ccccc2c1=O)Nc1ccc2c(c1)C(=O)c1ccccc1C2=O	none
O=c1[nH]c2ccc([N+](=O)[O-])cc2nc1/C=C(\O)c1ccccc1	HSV replic up 1.65
CCCC1Cc2c(sc(NC(=S)NC(=O)c3ccccc3)c2C#N)CO1 (stereo unspecified)	m-calpain inh 53.4
COc1ccc(N2CCN(c3nc(NC(C)(C)C)nc(N4CCCCC4)n3)CC2)cc1	m-calpain inh 65
Cc1cccc(NC(=O)CN2C(=O)N/C(=C/c3cc(C)n(-c4cccnc4)c3C)C2=O)c1	m-calpain inh 50.5
C/C(O)=C/c1nc2ccccc2[nH]c1=O	none
S=C1Cc2ccccc2N1	m-calpain inh 55
COc1ccc(CCNC(=S)Nc2ccc(OC)cc2)cc1	none
CCn1cc(CNC(=O)c2cc(COc3ccc(F)cc3F)on2)cn1	none
Nn1c(SCC(=O)Nc2ccc3c(c2)OCO3)nnc1-c1ccncc1	none (no result: HSV replic up)
CCc1nnc(NS(=O)(=O)c2ccc(NC(=S)NC(=O)c3ccc(Br)cc3)cc2)s1	m-calpain inh 70.4
S=C(NCc1ccco1)N/N=C/c1ccc(Cl)cc1	m-calpain inh 68
Cc1cc(NC(=O)CSc2nnc(-c3ccncc3)n2N)ccc1Br	m-calpain inh 137.5
O=C(CN1C(=O)/C(=C/c2cccc(Br)c2)SC1=S)NC1=NCCS1	m-calpain inh 84
COC(C(=O)Nc1ccc(Cl)cc1C)c1ccccc1 (stereo unspecified)	TNF death inh 97.3 (no result: HSV replic up)
COc1ccccc1/C=N/NC(=S)NCc1ccco1	m-calpain inh 60
CNC(=O)c1cc(NC(=O)CCn2nc(-c3ccc(C)cc3)c3ccccc3c2=O)ccc1OC	none
O=[N+]([O-])c1ccc(Nc2ccc(F)cc2)nc1	TNF death inh 73
O=C(COC(=O)CCc1ccccc1)Nc1ccccc1OC(F)F	none
CCCn1c(=S)[nH]c2cc(C(=O)N3CCc4ccccc4C3)ccc2c1=O	m-calpain inh 57.2
O=C(CCCN1C(=O)c2ccccc2C1=O)N1CCCCC1	none
CC1CCN(S(=O)(=O)c2ccc(NC(=O)CCN3C(=O)c4ccccc4C3=O)cc2)CC1	none
Cc1oc2c(c1C(=O)c1ccc(Cl)cc1)C(=O)C(=O)c1ccccc1-2	m-calpain inh 62 (no result: HSV replic up)
CCOC(=O)C(C)Sc1nc2c([nH]c3ccccc32)c(=O)n1C (stereo unspecified)	none
S=C(NCc1ccco1)N/N=C/c1ccccc1Cl	none
CCc1oc2ccccc2c1C(=O)c1cc(Br)c(O)c(Br)c1	m-calpain inh 55.4!
CCCCn1c(-c2csc3c2CCC(C)C3)n[nH]c1=S (stereo unspecified)	m-calpain inh 66.4
O=C(O)c1cccc(NC(=S)N/N=C/c2ccccc2OCc2cccc(Br)c2)c1	m-calpain inh 56
CC(=O)C1C(c2ccc(F)cc2)c2c(noc2C)CC1(C)O (stereo unspecified)	none
Cn1c(SCC(=O)Nc2ccccc2)nnc1-c1ccc2nonc2c1	none
COc1ccc(CCNC(=O)COC(=O)CCC(=O)c2ccc(F)cc2)cc1OC	none
Cc1ccccc1NC(=O)COC(=O)CCc1ccccc1	m-calpain inh 63.9
CC(=O)N1CCCc2cc(S(=O)(=O)N3CCc4ccccc4C3)ccc21	none
CCOC(=O)c1c(SC)[nH]c2c(Cl)cccc2c1=O	none
CCNC(=O)NC(=O)C(C)OC(=O)Cc1coc2cc3c(cc12)CCC3 (stereo unspecified)	none (no result: HSV replic up)
O=C(Nc1nc(-c2ccccc2)cs1)c1ccccc1NS(=O)(=O)c1ccc(F)cc1	none
Cc1nn(CC(=O)c2ccccc2Cl)c(C)c1[N+](=O)[O-]	none
COc1ccccc1NC(=O)/C(=C/c1cccs1)NC(=O)c1ccco1	m-calpain inh 55
O=S(=O)(Nc1ccncc1Cl)c1cc(Cl)ccc1Cl	none

High-throughput results: PubChem, several laboratories
